In general, inhibition refers to the relative decrease from the control value, in per cent.

The structures appear in SMILES notation. Screen size: about 1,400 compounds; about 380 (27%) were called active. Some of the results follow. A number with no mark means an inactive call.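 The calls were made as follows: active = mean inhibition above 50% across duplicate retests at 10 µM; inactive = the rest.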

The nature of the experiment: yeast NALP1 reporter signal suppression – S. cerevisiae, luminescence, single concentration, NALP1 inhibitor project, confirmation (AID 488841).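 Also: plate controls were DMSO in galactose medium for no effect and cells in plain SD medium for full effect.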 Particulars: S. cerevisiae NALP1/ASC/Caspase-1 reporter, beta-gal luminescence; at 10 µM; active compounds read high.
On to `O=C1C=CC(=O)N1CCCCCCN1C(=O)C=CC1=O`, for which the inhibition is 73.3% (active). To `O=C1CSC(=S)N1c1cccc(O)c1` belongs 99% (active); to `Nc1c2c(nc3sc4c(c13)CCCCC4)CCCCC2`, 40.6%; to `CCN(CC)CCCOc1ccc(Cl)c(Cl)c1`, 44.2%. Regarding `COCCNC(=O)c1ccc(C)c(S(=O)(=O)Nc2ccc(C)cc2)c1`, the inhibition was 32.9%. As for `CC1=C(OC(=O)c2ccc(Br)cc2)C(C)(C)C(c2ccccc2)OC1=O` (stereo not drawn), the figure is 24.7%; as for `CCCCCCCCCCOC(=O)Cn1c(COc2ccc(Cl)cc2)[n+](C)c2ccccc21`, 34%; as for `FC(F)(F)C(F)(F)c1nnc2ccc(-n3ccnc3)nn12`, 23%. For the molecule `O=C(O)c1ccc(S(=O)(=O)/N=C2\C=C(Nc3ccccc3F)C(=O)c3ccccc32)cc1`, the inhibition is 98.8% (active). Take `O=C(c1ccc(Br)s1)N1CCN(C/C=C/c2ccccc2)CC1`: the inhibition was 50.6% (active). As for `O=C1c2ccccc2C(O)N1c1cccnc1` (stereo not drawn), the figure is 27.9%. For `OCCNc1c2ccccc2nc2c(F)c(F)c(F)c(F)c12`, the inhibition was 34.6%.

For the molecule `COc1ccccc1OCC(=O)NCCSCc1ccc(Cl)cc1`, the inhibition was 56.6% (active). As for `CCN1c2ccccc2-c2nc3ccccc3n2C1c1cccs1` (stereo not drawn), the inhibition is 32.9%. `CC(CC(=O)Nc1cccc(Cl)c1)c1ccccc1` (stereo not drawn): the inhibition was 42.7%. For the molecule `COc1ccc(CNCCSc2nnnn2C)cc1OC`, the inhibition is 49%. Regarding `Cc1ccc(/C(N)=N/OC(=O)c2ccc3c(c2)OCO3)cc1`, the inhibition is 77.3% (active). In the case of `O=C1c2ccccc2C(=O)c2c1ncn2-c1ccccc1`, the inhibition was 24.1%. As for `COC(=O)c1sccc1NC(=O)c1csc(C)c1`, the figure is 54% (active). As for `CC1CCN(Cc2ccc(-c3nn[nH]n3)cc2)CC1`, the inhibition was 21.2%.

`Cc1ccc(-c2nc3cnccn3c2Nc2c(C)cccc2C)o1`: the inhibition is 58.9% (active). As to `COc1ccc(N2CCN(CCNC(=O)Nc3ccc(Cl)cc3)CC2)cc1`, the inhibition was 22.3%.

In the case of `CCOc1oc(-c2ccc(OC)cc2)nc1C(F)(F)F`, the inhibition was 24.1%. To `CSCCNC(C)=O` belongs 15%; to `Cc1ccccc1-c1ccc(C(=O)Nc2cccc(F)c2)o1`, 52.9% (active). Consider `CCOC(=O)c1c(-c2cccs2)csc1NC(=O)C(C)(C)C`, for which the inhibition is 26.2%. Take `COc1ccc(-c2nc3c(c(=O)[nH]c(=O)n3Cc3ccccc3)n2C)cc1`: the inhibition was 27.9%. In the case of `NC(=O)C1(N2CCCCC2)CCN(Cc2nc(-c3cccs3)no2)CC1`, the inhibition was 37.5%.

Take `CCOc1ccc(NC(=O)CSc2nnc(C)n2Cc2ccccc2)cc1`: the inhibition is 26.8%. Regarding `CC(C)c1ccc(NCCC(=O)c2cccs2)cc1`, the inhibition is 44.8%.

`C=C(C)C1CC=C(C)/C(=N/NC(=O)c2ccoc2C)C1` (stereo not drawn): the inhibition is 27.2%. For the molecule `O=[N+]([O-])c1cccc(CNc2ccc3c(c2)CCC3)c1`, the inhibition is 52.9% (active).

`COc1cc2c(cc1NC(=S)Nc1ccccc1C)oc1ccccc12`: the inhibition was 26.9%. As to `COc1ccc(C(=O)Cn2c(C(=O)/C=C/c3ccccc3)nc3ccccc32)cc1`, the inhibition is 25.8%. For `CC1=CCC2C(=O)N(Cc3ccccc3)C(=O)C2C1` (stereo not drawn), the inhibition is 24.9%. Turning to `CC(C)N1CCC2(CC1)N=C(c1ccc3c(c1)OCO3)CC(c1cc(Cl)ccc1O)N2` (stereo not drawn), the inhibition is 62.8% (active). For the molecule `CN1CCC(Oc2ccc(Sc3ccccc3)cc2)CC1`, the inhibition is 40.1%. Turning to `Cn1c(=O)c2c(nc(Sc3ncccn3)n2Cc2ccccc2Cl)n(C)c1=O`, the inhibition is 29.4%. For `CCN(CC)S(=O)(=O)c1ccc2oc(C(=O)NC3CCCc4ccccc43)c(C)c2c1` (stereo not drawn), the inhibition was 4.35%. Consider `Cc1ccc(S(=O)(=O)c2nc(Nc3ccccc3)sc2Cl)cc1`, for which the inhibition is 55.3% (active).

For `Cc1ccc(C(=O)NCCCNc2ccc(C(F)(F)F)cc2[N+](=O)[O-])cc1`, the inhibition is 31.8%. Consider `CCC(=O)c1ccc(OCC(O)CN2CCN(c3cccc(C(F)(F)F)c3)CC2)cc1` (stereo not drawn), for which the inhibition was 49.5%. Consider `CC(=O)Nc1ccc(C(=O)CSc2nnc(Cc3ccccc3)o2)cc1`, for which the inhibition was 11.8%. On to `COc1ccc(/C=C\c2onc(C)c2S(=O)(=O)N2CCC(C(=O)NCc3ccco3)CC2)cc1`, for which the inhibition was 41.2%. Consider `COC(=O)c1ccccc1NC(=O)N1CCN(C/C=C/c2ccccc2)CC1`, for which the inhibition was 39.6%. Consider `c1ccc(-c2noc(-c3ccccc3-c3ccccc3)n2)cc1`, for which the inhibition was 23.8%. On to `CC(NC(=O)Nn1cnnc1)(C(F)(F)F)C(F)(F)F`, for which the inhibition was 9.3%. Turning to `COc1ccc(OCC#CCNC(C)(C)C)cc1`, the inhibition is 33.4%. `CC1=NNC(=O)/C1=C\c1cn(-c2ccccc2)nc1-c1cccs1`: the inhibition is 62.4% (active). With `CCc1cccc(C)c1NC(=S)NCCc1c(C)[nH]c2ccc(C)cc12`, the inhibition was 34.2%. With `CCOc1ccccc1N/C=C(\C#N)c1nc2ccccc2n1C`, the inhibition is 12.5%. In the case of `COc1ccc(NC(=S)SC)cc1OC`, the inhibition is 52.4% (active). Take `C=C(C)COc1ccc2c(CC)cc(=O)oc2c1C`: the inhibition was 63.1% (active).

In the case of `CC1CCC2C(=O)N(c3ccc(C(=O)Oc4cccc5cccnc45)cc3)C(=O)C2C1` (stereo not drawn), the inhibition was 31.1%.

For the molecule `COc1ccc(-c2cn3cccnc3n2)cc1Br`, the inhibition was 78.5% (active). On to `Cc1ccc(CN(C(=O)CNC(=O)c2cccs2)C(C(=O)NCC2CCCO2)c2ccccc2)cc1` (stereo not drawn), for which the inhibition was 20.4%. Consider `Cc1nc2nc3c(cn2n1)C(=O)CCC3`, for which the inhibition was 6.55%. To `COc1ccc(CCNC(=O)C2CCN(S(=O)(=O)c3ccc(Cl)cc3)CC2)cc1OC` belongs 5.6%. For `Cc1ccc(NC(=O)CN(C)C(=O)COc2cccc3cccnc23)cc1`, the inhibition is 25.3%. Take `COc1cc(C)ccc1OCCOCCOc1ccc([N+](=O)[O-])cc1`: the inhibition is 53.3% (active). On to `O=C(c1ccco1)N1CCN(Cc2cn[nH]c2-c2cccc3ccccc23)CC1`, for which the inhibition is 25.2%. In the case of `Oc1ccccc1C1N=C(c2ccccc2)NC(c2ccccc2)=N1`, the inhibition is 16.1%.

Take `CCc1ccc(C(=O)NCc2ccc(Cl)cc2Cl)cc1`: the inhibition is 57.4% (active). `CCc1cccc2c(C(=O)COC(=O)c3ccccc3)c[nH]c12`: the inhibition was 40%.

Turning to `O=C(Nc1cccc(N=Cc2cc(Br)cc(Br)c2O)c1)c1ccco1`, the inhibition was 39.2%. Consider `Fc1ccc(NC(=S)N2CCSC2c2cccs2)cc1` (stereo not drawn), for which the inhibition is 17.1%.

As to `O=C(/C=C/c1ccccc1)/C=C/c1ccccc1`, the inhibition was 47.8%. Regarding `CCOC(=O)C1=NN(C(=O)c2ccc(C)cc2)C(O)(c2ccc(Cl)cc2)C1` (stereo not drawn), the inhibition is 45.7%. As for `CC(NC(=O)/C(C#N)=C/c1ccc([N+](=O)[O-])o1)c1ccccc1` (stereo not drawn), the figure is 52.1% (active); as for `CCOc1ccc(OCCCCn2ccnc2)cc1`, 34.5%. For `FC(F)Oc1ccc(/C=N/c2c(-c3ccc(OC(F)F)cc3)nc3n2CCS3)cc1`, the inhibition was 31.2%. As for `CCCOc1ccccc1NC(=O)/C=C/C(N)=O`, the figure is 71.2% (active); as for `COc1ccc(NCc2ccc([N+](=O)[O-])s2)c(OC)c1`, 49.1%. Take `CCCCNCCOCCOc1ccccc1-c1ccccc1`: the inhibition was 44%.

Regarding `CCCc1nn(C)c(C(=O)Nc2cccc(C)c2)c1Cl`, the inhibition was 42.2%.

As to `CC(NCCC(c1ccccc1)c1ccccc1)c1ccccc1` (stereo not drawn), the inhibition is 50.5% (active).

`C/C(=N\NC(=O)c1c[nH]c2ccccc12)c1ccco1`: the inhibition is 26.3%.

`CC1CCCN(CCCOc2ccc(Cl)cc2Br)C1` (stereo not drawn): the inhibition was 56.8% (active). With `CCCc1[nH]n(-c2nc3ccccc3s2)c(=O)c1C=NCC(C)C`, the inhibition is 54.1% (active). As to `COc1ccc(-c2csc(N3C(=O)C4C5c6ccccc6C(c6ccccc65)[C@@H]4C3=O)n2)cc1` (stereo partly drawn), the inhibition was 45.8%.

As for `O=C(NCc1ccco1)c1cnn2c1NC(c1ccc(Br)cc1)CC2C(F)(F)F` (stereo not drawn), the inhibition is 50.6% (active). Regarding `S=C(NCCc1ccccc1)Nc1ccc(Br)cc1`, the inhibition was 70.2% (active). In the case of `CSc1ccc(C(=O)C2CCCN(C(=O)c3ccc4c(c3)no[n+]4[O-])C2)cc1` (stereo not drawn), the inhibition is 18.6%.

For `O=C1C=CC(=O)N1c1ccc(N2CCCCC2)cc1`, the inhibition is 70.8% (active).

As to `CCCOc1ccc(OCCSc2ncccn2)cc1`, the inhibition is 39.4%. Turning to `CCCCCC(=O)Nc1ccc2oc(-c3cccnc3)nc2c1`, the inhibition is 44.2%. Consider `CCOC(=O)c1sc(NC(=O)Nc2cccc(Cl)c2)cc1C`, for which the inhibition was 5.75%. For the molecule `CCCc1cc(C(=O)Nc2c(C)n(C)n(-c3ccccc3)c2=O)no1`, the inhibition was 23.7%. For the molecule `CCCCC(=O)Nc1ccc(C(=O)NNC(=S)NC(=O)c2ccco2)cc1`, the inhibition is 42.2%. As for `CC(C)OCCCNC(=O)c1cc2c(=O)n(C)c3ccccc3c2n1C`, the inhibition is 18.5%. As to `CCN(c1ccccc1)S(=O)(=O)c1cc(NC(=O)Nc2ccccc2C#N)ccc1Cl`, the inhibition is 17.4%. On to `O=C(/C=C/c1ccccn1)c1ccc(Br)cc1O`, for which the inhibition was 67.5% (active). In the case of `COc1ccc2c(c1)C1=NN(/C(C)=C/C(C)=O)C(c3cccc(F)c3)C1CC2` (stereo not drawn), the inhibition is 42.1%. Take `Cc1cc(/C=C2/SC(=S)N(c3ccc([N+](=O)[O-])cc3)C2=O)c(C)n1-c1cccnc1`: the inhibition was 34.9%. For `CCCN1CCN(CCCNC(=O)CCNC(=O)Cn2ccc3ccccc3c2=O)CC1`, the inhibition is 35.5%. For the molecule `CC1CCN(CCOc2ccc(OCc3ccccc3)cc2)CC1`, the inhibition was 48.1%. In the case of `C/C(=N\NC(=O)c1csc(C)c1C)c1ccc(Cl)s1`, the inhibition was 40.9%.

For `CC(=O)n1cc(-c2ccncc2)c2ccccc21`, the inhibition was 46.6%.

For `COc1cc(-c2nc(C(F)(F)F)c(OC)o2)cc(OC)c1OC`, the inhibition is 28.9%. Turning to `CCCCCCCCCCCCCCCCn1cc[n+](CC(C)=O)c1`, the inhibition is 76.5% (active).

`COc1ccc(S(=O)(=O)N2CCOC2CNC(=O)C(=O)NCCCN2CCOCC2)cc1C` (stereo not drawn): the inhibition is 36.4%. To `COc1ccc(OCCCC(=O)NCC(C)C)cc1` belongs 32.4%; to `CCc1ccc(S(=O)(=O)/N=C2/C=C(Sc3ncn[nH]3)C(=O)c3ccccc32)cc1`, 86.3% (active).
